Source: PubChem BioAssay AID436 (Emory University Molecular Libraries Screening Center, 2006)
Among all 72,000 compounds or so, about 350 (0.49%) were called active. Shown is part of a subset that was picked to be rich in actives. Values without a mark were called inactive.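 Rule for the calls: active = activity remaining at or below 50% of control, provided the compound also passes the data quality filters; inactive = the rest, including low values that fail the filters.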

The compounds below were run against Ubiquitin carboxyl-terminal hydrolase BAP1 (Homo sapiens) (UniProt Q92560) (assay: inhibitors of BAP1 deubiquitinase, primary screen, biochemical, Ub-AMC fluorescence, kinetic (AID 436;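 note: 100% = DMSO wells rate and 0% = substrate alone blank rate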)). Conditions: recombinant BAP1, Ub-AMC hydrolysis fluorescence kinetic; at 20 µM; hits give low values.
Chain of Ubiquitin carboxyl-terminal hydrolase BAP1 (Homo sapiens) (Q92560 whole entry, looked up): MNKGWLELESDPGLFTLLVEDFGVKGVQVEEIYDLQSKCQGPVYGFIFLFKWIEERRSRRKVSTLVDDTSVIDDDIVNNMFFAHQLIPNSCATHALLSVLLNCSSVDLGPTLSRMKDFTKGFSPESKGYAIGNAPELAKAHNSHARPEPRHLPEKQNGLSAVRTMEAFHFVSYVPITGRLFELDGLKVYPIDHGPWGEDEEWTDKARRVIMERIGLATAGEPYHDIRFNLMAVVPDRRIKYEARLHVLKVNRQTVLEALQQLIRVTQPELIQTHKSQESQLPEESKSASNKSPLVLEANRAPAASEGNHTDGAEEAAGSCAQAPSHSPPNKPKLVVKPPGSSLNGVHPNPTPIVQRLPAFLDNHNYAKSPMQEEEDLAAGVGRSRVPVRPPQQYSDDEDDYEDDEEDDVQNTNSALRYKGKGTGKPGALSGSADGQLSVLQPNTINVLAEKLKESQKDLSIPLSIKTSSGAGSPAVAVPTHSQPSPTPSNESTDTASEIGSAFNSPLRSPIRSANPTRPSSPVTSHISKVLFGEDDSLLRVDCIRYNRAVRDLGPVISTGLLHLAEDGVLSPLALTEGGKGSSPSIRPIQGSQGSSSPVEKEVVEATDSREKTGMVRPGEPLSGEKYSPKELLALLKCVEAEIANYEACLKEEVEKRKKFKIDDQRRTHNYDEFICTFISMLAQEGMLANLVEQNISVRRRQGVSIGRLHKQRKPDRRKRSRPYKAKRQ

| SMILES | activity remaining (% of control) |
| --- | --- |
| Cc1ccccc1C(=O)Nc1ccc(C(=O)Nc2cccc(C(F)(F)F)c2)cc1 | 194% |
| CCOC(=O)c1c(NC(=O)c2cc3ccccc3oc2=O)sc(C(=O)CC)c1C | 49.7% |
| O=C(Nc1ccc(-c2nc3ccccc3o2)cc1)c1ccc(S(=O)(=O)N2CCCCC2)cc1 | 288% |
| O=c1[nH]c2cc(Cl)ccc2c(-c2ccccc2)c1Sc1ncn[nH]1 | 98.9% |
| Cc1ccc(S(=O)(=O)N2CCC(N3CCCCCC3)CC2)cc1 | 79.2% |
| COc1ccc(C2C(N3C(=O)c4cccc([N+](=O)[O-])c4C3=O)C(=O)N2c2ccc(C)c(C)c2)cc1OC (configuration not stated) | 85.8% |
| Cc1cc(O)c2c(=O)c(-c3csc(C)n3)c(C(F)(F)F)oc2c1 | 130% |
| COc1cccc(NS(=O)(=O)c2ccc3[nH]cc(C(=O)NCCCOC(C)C)c(=O)c3c2)c1 | 79.5% |
| COc1ccc(-n2nc3c(c2NC(=O)Cc2ccccc2)CSC3)cc1 | 73.5% |
| Clc1ccc2[nH]c3ccccc3c2c1 | 65% |
| Cc1ccc2cccc(NC(=O)C34CC5CC(CC(C5)C3)C4)c2n1 | 149% |
| CC1=C(C(=O)OC(C)C)C(c2ccc(O)c([N+](=O)[O-])c2)C2=C(CCCC2=O)N1 (configuration not stated) | 90.5% |
| Fc1ccc2nc(N3CCCCC3)sc2c1 | 108% |
| COc1ccc(NC(=O)c2cc3ccccc3oc2=O)cc1Cl | 75.5% |
| COc1ccc(NC(=O)c2sc(-c3ccccc3)nc2C)cc1 | 117% |
| Cn1c(C#CC(C)(C)O)cc2ccccc21 | 106% |
| Cc1cc(C)nc(NS(=O)(=O)c2ccc(NC(=O)c3ccc(F)cc3)cc2)n1 | 67.2% |
| C=CCn1c2ccccc2c2nnc(SC(CC)C(=O)Nc3nc(C)c(C(=O)OCC)s3)nc21 (configuration not stated) | 42% (active) |
| CCN(CC)S(=O)(=O)c1ccc(C(=O)Nc2nc3c(s2)C(=O)CC(C)(C)C3)cc1 | 55.1% |
| CCOC(=O)C(=O)N1c2ccccc2C(C)(c2ccccc2)CC1(C)C (configuration not stated) | 108% |
| COc1ccc(C(=O)Nc2c[nH]c(=O)[nH]c2=O)cc1OC | 54.8% |
| CCCCOC(=O)C1=C(C)NC2=C(C(=O)CCC2)C1c1ccc(OCC)c(OC)c1 (configuration not stated) | 72.5% |
| O=C(O)CCC(=O)Nc1ccc([N+](=O)[O-])cc1 | 64.9% |
| Cc1ccc[n+](CC(=O)c2ccc(Cl)cc2)c1C | 57.4% |
| CC(C)(C)c1ccc(C(=O)Nc2nnc(Cc3ccc(F)cc3)s2)cc1 | 75.1% |
| CN1C(=O)C(=O)/C(=C(/O)c2ccc(F)cc2)C1c1ccc(F)cc1 (configuration not stated) | 58.4% |
| CCCCOc1ccc(C(=O)Nc2nc3ccc4nc(C)sc4c3s2)cc1 | 167% |
